Test results: PubChem BioAssay (EPA / NIEHS)
“And” between values parts separate entries of the source, which are not always exact repeats. Identical values can stand only once. More than one record can exist for a structure, and the calls need not agree. The source made the active and inactive calls. Rule for the calls: active = hit-call score of the fitted dose curve at least 0.9, where 1 is the maximum; inactive = score below 0.9.

Experiment: ATG_PXRE_CIS: Attagene CIS-FACTORIAL HepG2 Assay for human Pregnane X Receptor Element (PXRE) (AID 2282957)
Settings: HepG2 Attagene CIS-FACTORIAL PXRE reporter, mRNA; actives raise or lower the signal
Protocol: ATG_CIS is a cell-based, multiplexed-readout assay that uses HepG2, a human liver cell line, with measurements taken at 24 hours after chemical dosing in a 24-well plate.ATG_PXRE_CIS is one of 52 assay component(s) measured or calculated from the ATG_CIS assay. It is designed to make measurements of mRNA induction, a form of inducible reporter, as detected with fluorescence intensity signals by Reverse transcription polymerase chain reaction (RT-PCR) and Capillary electrophoresis technology.Data from the assay component ATG_PXRE_CIS was analyzed into 1 assay endpoint. This assay endpoint, ATG_PXRE_CIS, was analyzed with bidirectional fitting relative to DMSO as the negative control and baseline of activity. Using a type of inducible reporter, measures of mRNA for gain or loss-of-signal activity can be used to understand the reporter gene at the transcription factor-level as they relate to the gene NR1I2. Furthermore, this assay endpoint can be referred to as a primary readout, because this assay has produced multiple assay endpoints where this one serves a reporter gene function. To generalize the intended target to other relatable targets, this assay endpoint is annotated to the nuclear receptor intended target family, where the subfamily is non-steroidal.
Human liver HepG2 cells are transiently transfected with multiple reporter transcription units (MRTUs) in 6-well plates using FuGene 6 reagent (Roche; 3 ml FuGene/1 mg DNA). The MRTU constructs are regulated by a cis-regulating element (promoter). […] A major difference between the CIS and TRANS system is that in CIS activities of endogenous TFs are measured, whereas the TRANS assay evaluates changes in activities of exogenous, chimeric NR-Gal4 proteins. […] At the end of 24 hour incubation, total RNA was isolated using TriZol reagent (Invitrogen). The isolated RNA is then reverse-transcribed using oligo(dT) primer and Mo-MLV reverse transcriptase (Invitrogen) with DNAse I (Ambion) treatment for 30 min. The one-tenth of the produced cDNA was amplified by PCR using Taq DNA polymerase (Invitrogen) and two reporter sequence-specific primers. The PCR products were fluorescently labeled by primer extension with 6-arboxyfluorescein (6-FAM) 5'-labeled reporter sequence-specific primer (2 min at 95 C, 20 s at 68 C and 10 min at 72 C) and these products were digested with 5U of HpaI (New England Biolabs) for 2h at 37 C. The fragments were purified using Qiaquick PCR columns (Qiagen), analyzed on an ABI 3130xL genetic analyzer (Applied Biosystems) with peak positions identified by using a set of X-rhodamine (ROX)-labeled MapMarker1000 molecular weight standards (BioVentures). The raw capillary electrophoresis data was processed using Attagraph software (Attagene).

| Structure (SMILES) | outcome | AC50 |
| --- | --- | --- |
| O=C(NC(=O)c1c(F)cccc1F)Nc1cc(Cl)c(OC(F)(F)C(F)F)c(Cl)c1 | inactive |  |
| CCCCCCCCCc1ccc(O)cc1 | inactive | 169 µM (active) and 11.1 µM (active) |
| CCNc1nc(NC(C)C)nc(SC)n1 |  | 13.5 µM (active) |
| Clc1ccc(C(Cl)(Cl)Cl)cc1 | inactive |  |
| CC1=C2C[C@H]3[C@@H](CC=C4C[C@@H](O)CC[C@@]43C)[C@@H]2CC[C@]12O[C@@H]1C[C@H](C)CN[C@H]1[C@H]2C | inactive |  |
| Cc1ccccc1[N+](=O)[O-] | inactive |  |
| CC(C)(c1ccccc1)c1ccc(O)cc1 |  | 2.59 µM (active) [middle of 4 runs] |
| ClC1=C(Cl)[C@]2(Cl)[C@@H]3[C@@H](Cl)[C@H]4O[C@H]4[C@@H]3C1(Cl)C2(Cl)Cl |  | 3.28 µM (active) |
| CO/C=C(/C(=O)OC)c1ccccc1COc1cccc(C(F)(F)F)n1 |  | 3.54 µM (active) |
| CCCCCCOC(=O)c1ccccc1C(=O)OCCCCCC |  | 3.19 µM (active) |
| c1ccc(-c2ccccc2)cc1 | inactive |  |
| ClC(Cl)=C(c1ccc(Cl)cc1)c1ccc(Cl)cc1 |  | 4.93 µM (active) [middle of 4 runs] |
| O=C(NC(=O)c1cc(F)c(F)cc1Cl)Nc1cc(F)ccc1N1CCC(C(=O)O)CC1 |  | 4.65 µM (active) |
| Cc1cc(-c2ccc(N)c(C)c2)ccc1N | inactive | 46.7 µM (active) |
| Nc1ccc(-c2ccc(N)cc2)cc1 | inactive |  |
| N#Cc1ccc(N(CC(N)=O)CC(F)(F)F)cc1C(F)(F)F | inactive |  |
| Oc1ccc(C(c2ccc(O)cc2)(C(F)(F)F)C(F)(F)F)cc1 |  | 4.15 µM (active) [middle of 4 runs] |
| CCC(C)c1cc([N+](=O)[O-])cc([N+](=O)[O-])c1O (stereo not given) | inactive |  |

| Structure (SMILES) | outcome | AC50 |
| --- | --- | --- |
| CN(C)c1nc(=O)n(C2CCCCC2)c(=O)n1C |  | 50 µM (active) |
| O=NN(c1ccccc1)c1ccccc1 |  | 27.8 µM (active) |
| C[C@]12CCC(=O)C=C1CC[C@@H]1[C@@H]2CC[C@]2(C)C(=O)CC[C@@H]12 | inactive | 15.2 µM (active) and 27.7 µM (active) and 15.3 µM (active) |
| Cc1ccccc1O | inactive |  |
| C=CC(=O)NCNC(=O)C=C | inactive |  |
| COc1ccc(O)c(C(C)(C)C)c1 |  | 8.2 µM (active) |
| CCC(C)(c1ccc(O)cc1)c1ccc(O)cc1 |  | 1.13 µM (active) [middle of 4 runs] |
| CCOP(=S)(OCC)SCSC(C)(C)C |  | 7.42 µM (active) and 2.05 µM (active) |
| NS(=O)(=O)C(F)(F)C(F)(F)C(F)(F)C(F)(F)C(F)(F)C(F)(F)C(F)(F)C(F)(F)F | inactive | 246 µM (active) |
| O=S(=O)(O)C(F)(F)C(F)(F)C(F)(F)C(F)(F)C(F)(F)C(F)(F)F |  | 51.4 µM (active) [middle of 4 runs] |
| COS(=O)(=O)OC | inactive |  |
| OCC(O)CO | inactive | 15.9 µM (active) |
| CCOC(=O)C(O)(c1ccc(Cl)cc1)c1ccc(Cl)cc1 |  | 3.33 µM (active) |
| O=C(O)C(F)(F)C(F)(F)C(F)(F)C(F)(F)C(F)(F)F | inactive |  |
| ClC1=C(Cl)[C@]2(Cl)[C@@H]3[C@H]4C[C@H]([C@@H]5O[C@H]45)[C@@H]3[C@@]1(Cl)C2(Cl)Cl |  | 1.58 µM (active) |
| O=S(=O)(O)C(F)(F)C(F)(F)C(F)(F)C(F)(F)F | inactive |  |
| CC(C)C(=O)OCC(C)(C)C(OC(=O)C(C)C)C(C)C (stereo not given) |  | 26.7 µM (active) |
